Article PMC7862700, “An all-to-all approach to the identification of sequence-specific readers for epigenetic DNA modifications on cytosine”

Tests used:
Assay in all cases: DAPPL (digital affinity profiling via proximity ligation, sequencing); 10 mM Tris-HCl pH 7.5, 50 mM NaCl, 1 mM DTT, 4% glycerol, room temperature, 30 min; GST-TFs on glutathione beads, 16-mer random dsDNA library, 0.1% formaldehyde crosslink after washing; high values mean tight binding
FEV = molecular target: T1, FEV (Homo sapiens, UniProt Q99581 1-238); conditions: protein: recombinant; tags: N-terminal GST; dsDNA, one strand shown
T1 sequence: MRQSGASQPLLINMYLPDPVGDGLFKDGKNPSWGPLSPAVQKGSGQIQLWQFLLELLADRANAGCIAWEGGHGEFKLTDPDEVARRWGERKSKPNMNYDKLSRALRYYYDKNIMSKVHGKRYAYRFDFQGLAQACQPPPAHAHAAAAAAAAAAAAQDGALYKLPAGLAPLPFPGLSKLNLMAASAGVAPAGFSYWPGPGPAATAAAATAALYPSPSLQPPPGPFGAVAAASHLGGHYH
In short: (§1)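 Human transcription factors were made in yeast as GST fusions, captured on glutathione beads and barcoded with DNA. With a tag-only sample included, the pool was incubated with 200 nmole of a random double-stranded 16-mer DNA library in Tris/NaCl/DTT/glycerol buffer at room temperature for 30 min, then crosslinked with 0.1% formaldehyde after washing, ligated by proximity, amplified and sequenced. For binding signal, each hexamer's read frequency for a factor is divided by its frequency for the tag-only sample.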

ETV5 = ETV5 (Homo sapiens, UniProt P41161 1-510); conditions: protein: recombinant; tags: N-terminal GST; dsDNA, one strand shown
ETV5, sequence (P41161 whole entry): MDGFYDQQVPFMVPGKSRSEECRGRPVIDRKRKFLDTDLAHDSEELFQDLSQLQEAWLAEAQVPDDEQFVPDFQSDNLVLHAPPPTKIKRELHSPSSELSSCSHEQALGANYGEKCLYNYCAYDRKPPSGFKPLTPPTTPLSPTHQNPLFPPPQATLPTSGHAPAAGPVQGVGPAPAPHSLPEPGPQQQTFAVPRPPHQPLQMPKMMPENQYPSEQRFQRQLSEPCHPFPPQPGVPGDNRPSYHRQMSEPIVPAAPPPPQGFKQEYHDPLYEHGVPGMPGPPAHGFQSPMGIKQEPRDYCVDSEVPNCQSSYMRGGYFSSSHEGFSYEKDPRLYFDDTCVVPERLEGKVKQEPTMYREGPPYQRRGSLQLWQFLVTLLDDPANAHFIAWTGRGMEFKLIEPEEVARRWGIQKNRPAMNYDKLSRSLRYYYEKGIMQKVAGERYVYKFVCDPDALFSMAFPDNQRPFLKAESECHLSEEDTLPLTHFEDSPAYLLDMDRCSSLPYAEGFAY
In short: as §1

HSF1 = HSF1 (Homo sapiens, UniProt Q00613 1-529); conditions: protein: recombinant; tags: N-terminal GST; chain copies: 3; dsDNA, one strand shown
HSF1, sequence (Q00613 whole entry): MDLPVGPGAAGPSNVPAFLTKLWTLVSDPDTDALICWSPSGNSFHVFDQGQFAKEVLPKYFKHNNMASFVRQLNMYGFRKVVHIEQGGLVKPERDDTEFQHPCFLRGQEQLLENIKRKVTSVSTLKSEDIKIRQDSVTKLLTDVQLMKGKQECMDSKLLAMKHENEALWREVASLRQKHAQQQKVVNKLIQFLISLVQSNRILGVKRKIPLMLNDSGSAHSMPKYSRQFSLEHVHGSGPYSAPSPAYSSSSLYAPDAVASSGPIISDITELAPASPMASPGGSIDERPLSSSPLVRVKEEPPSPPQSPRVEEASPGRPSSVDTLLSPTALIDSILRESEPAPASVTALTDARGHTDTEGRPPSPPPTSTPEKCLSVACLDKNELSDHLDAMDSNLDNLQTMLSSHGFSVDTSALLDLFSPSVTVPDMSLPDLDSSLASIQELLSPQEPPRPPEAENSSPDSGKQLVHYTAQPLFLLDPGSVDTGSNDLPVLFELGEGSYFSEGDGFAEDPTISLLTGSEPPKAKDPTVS
In short: as §1

SPIC = molecular target: T2, SPIC (Homo sapiens, UniProt Q8N5J4 1-248); conditions: protein: recombinant; tags: N-terminal GST; dsDNA, one strand shown
T2 sequence: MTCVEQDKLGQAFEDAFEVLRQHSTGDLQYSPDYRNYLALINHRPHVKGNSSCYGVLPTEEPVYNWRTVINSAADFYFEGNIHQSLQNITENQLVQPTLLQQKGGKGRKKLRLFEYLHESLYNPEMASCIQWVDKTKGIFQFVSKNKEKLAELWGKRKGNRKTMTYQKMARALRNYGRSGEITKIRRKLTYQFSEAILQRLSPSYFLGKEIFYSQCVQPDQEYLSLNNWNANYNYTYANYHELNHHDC
In short: as §1

ELF4 = ELF4 (Homo sapiens, UniProt Q99607 1-663); conditions: protein: recombinant; tags: N-terminal GST; dsDNA, one strand shown
ELF4, sequence (Q99607 whole entry): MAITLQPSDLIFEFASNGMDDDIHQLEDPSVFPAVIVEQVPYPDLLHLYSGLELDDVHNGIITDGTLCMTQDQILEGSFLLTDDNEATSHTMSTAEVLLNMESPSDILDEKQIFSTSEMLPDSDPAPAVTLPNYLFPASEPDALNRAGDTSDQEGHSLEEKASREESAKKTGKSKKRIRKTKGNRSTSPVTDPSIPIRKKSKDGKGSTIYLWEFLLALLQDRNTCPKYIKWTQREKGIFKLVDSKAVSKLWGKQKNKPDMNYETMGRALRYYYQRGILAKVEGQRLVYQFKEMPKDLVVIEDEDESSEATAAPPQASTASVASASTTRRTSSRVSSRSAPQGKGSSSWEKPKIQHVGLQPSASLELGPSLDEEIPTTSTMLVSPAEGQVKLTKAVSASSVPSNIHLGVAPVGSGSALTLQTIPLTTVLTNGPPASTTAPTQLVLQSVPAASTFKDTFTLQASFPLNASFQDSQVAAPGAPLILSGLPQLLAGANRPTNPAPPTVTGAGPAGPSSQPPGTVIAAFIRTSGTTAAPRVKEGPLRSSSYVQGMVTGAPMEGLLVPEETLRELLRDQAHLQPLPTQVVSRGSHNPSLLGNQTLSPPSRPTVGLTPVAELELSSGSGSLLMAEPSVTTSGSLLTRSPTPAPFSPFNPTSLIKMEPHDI
In short: as §1

ELK4 = molecular target: T3, ELK4 (Homo sapiens, UniProt P28324-2 1-405); conditions: protein: recombinant; tags: N-terminal GST; dsDNA, one strand shown
T3 sequence: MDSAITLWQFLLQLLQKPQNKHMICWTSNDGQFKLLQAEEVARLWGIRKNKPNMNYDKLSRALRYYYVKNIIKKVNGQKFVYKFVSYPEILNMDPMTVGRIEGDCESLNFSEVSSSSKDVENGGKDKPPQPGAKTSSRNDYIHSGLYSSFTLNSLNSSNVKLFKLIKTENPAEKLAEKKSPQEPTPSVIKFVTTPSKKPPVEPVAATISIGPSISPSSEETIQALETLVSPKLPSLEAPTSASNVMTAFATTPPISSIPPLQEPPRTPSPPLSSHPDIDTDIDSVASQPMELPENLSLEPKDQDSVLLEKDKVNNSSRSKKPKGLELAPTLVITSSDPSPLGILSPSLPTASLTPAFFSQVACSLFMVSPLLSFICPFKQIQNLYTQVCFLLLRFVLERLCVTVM
In short: as §1

ETV2 = molecular target: T4, ETV2 (Homo sapiens, UniProt O00321 1-342); conditions: protein: recombinant; tags: N-terminal GST; dsDNA, one strand shown
T4 sequence: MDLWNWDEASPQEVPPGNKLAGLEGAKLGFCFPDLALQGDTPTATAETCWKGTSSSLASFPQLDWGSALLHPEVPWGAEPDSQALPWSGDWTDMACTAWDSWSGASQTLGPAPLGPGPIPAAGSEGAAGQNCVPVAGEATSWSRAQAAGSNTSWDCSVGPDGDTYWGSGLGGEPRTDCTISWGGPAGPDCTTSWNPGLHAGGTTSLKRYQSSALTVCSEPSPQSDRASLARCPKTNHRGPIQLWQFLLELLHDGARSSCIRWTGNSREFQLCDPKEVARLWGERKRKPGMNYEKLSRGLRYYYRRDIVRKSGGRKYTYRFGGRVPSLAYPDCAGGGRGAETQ
In short: as §1

ELF3 = molecular target: T5, ELF3 (Homo sapiens, UniProt P78545 1-371); conditions: protein: recombinant; tags: N-terminal GST; dsDNA, one strand shown
T5 sequence: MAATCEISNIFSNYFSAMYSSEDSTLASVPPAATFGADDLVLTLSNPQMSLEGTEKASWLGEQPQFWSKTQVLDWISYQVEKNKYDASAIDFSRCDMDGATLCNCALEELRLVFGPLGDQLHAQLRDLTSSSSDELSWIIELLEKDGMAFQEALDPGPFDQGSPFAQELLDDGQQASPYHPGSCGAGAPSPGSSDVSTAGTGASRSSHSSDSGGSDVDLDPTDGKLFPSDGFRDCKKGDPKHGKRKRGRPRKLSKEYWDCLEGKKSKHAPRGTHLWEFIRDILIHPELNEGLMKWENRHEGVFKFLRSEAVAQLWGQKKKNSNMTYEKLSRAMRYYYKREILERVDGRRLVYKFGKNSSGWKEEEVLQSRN
In short: as §1

CRX = CRX (Homo sapiens, UniProt O43186 1-299); conditions: protein: recombinant; tags: N-terminal GST; dsDNA, one strand shown
CRX, sequence (O43186 whole entry): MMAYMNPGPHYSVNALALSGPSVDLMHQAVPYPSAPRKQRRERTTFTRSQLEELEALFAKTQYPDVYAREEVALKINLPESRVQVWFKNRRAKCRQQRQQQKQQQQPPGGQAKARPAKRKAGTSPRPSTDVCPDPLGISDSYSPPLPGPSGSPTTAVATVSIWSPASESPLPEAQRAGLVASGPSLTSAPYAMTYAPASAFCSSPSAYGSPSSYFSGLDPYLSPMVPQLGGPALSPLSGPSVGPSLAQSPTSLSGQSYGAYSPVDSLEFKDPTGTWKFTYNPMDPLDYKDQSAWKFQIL
In short: as §1

ETV1 = ETV1 (Homo sapiens, UniProt P50549 1-477); conditions: protein: recombinant; tags: N-terminal GST; dsDNA, one strand shown
ETV1, sequence (P50549 whole entry): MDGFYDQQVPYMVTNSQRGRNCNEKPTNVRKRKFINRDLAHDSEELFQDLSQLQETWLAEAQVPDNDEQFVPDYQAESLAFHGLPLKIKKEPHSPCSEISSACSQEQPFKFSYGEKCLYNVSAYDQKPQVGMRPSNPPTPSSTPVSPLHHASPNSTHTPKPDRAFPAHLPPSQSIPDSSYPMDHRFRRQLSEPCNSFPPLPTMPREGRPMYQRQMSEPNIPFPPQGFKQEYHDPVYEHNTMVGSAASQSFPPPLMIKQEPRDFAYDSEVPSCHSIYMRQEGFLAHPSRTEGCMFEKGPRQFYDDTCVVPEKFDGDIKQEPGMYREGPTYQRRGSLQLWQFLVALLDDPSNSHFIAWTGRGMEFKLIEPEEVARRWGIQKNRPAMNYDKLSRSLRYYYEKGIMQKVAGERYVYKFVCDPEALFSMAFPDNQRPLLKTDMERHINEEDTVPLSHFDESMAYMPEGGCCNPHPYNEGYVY
In short: as §1

ERF = molecular target: T6, ERF (Homo sapiens, UniProt P50548 1-548); conditions: protein: recombinant; tags: N-terminal GST; dsDNA, one strand shown
T6 sequence: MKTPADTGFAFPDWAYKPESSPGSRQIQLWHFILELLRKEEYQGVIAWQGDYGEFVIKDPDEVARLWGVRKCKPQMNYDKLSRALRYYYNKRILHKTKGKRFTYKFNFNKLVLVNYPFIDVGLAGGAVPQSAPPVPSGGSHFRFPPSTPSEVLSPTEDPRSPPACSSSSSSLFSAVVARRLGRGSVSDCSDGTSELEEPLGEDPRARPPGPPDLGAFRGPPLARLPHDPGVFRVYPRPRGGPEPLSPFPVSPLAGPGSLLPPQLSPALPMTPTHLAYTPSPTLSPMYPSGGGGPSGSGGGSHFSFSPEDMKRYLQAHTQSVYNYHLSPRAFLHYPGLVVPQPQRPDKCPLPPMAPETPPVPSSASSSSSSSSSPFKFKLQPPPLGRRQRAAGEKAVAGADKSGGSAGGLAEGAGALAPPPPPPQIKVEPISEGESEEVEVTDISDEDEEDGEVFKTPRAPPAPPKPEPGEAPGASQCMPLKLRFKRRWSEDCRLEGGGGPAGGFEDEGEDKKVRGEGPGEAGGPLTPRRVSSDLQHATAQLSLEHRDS
In short: as §1

ETV3L = molecular target: T7, ETV3L (Homo sapiens, UniProt Q6ZN32 1-361); conditions: protein: recombinant; tags: N-terminal GST; dsDNA, one strand shown
T7 sequence: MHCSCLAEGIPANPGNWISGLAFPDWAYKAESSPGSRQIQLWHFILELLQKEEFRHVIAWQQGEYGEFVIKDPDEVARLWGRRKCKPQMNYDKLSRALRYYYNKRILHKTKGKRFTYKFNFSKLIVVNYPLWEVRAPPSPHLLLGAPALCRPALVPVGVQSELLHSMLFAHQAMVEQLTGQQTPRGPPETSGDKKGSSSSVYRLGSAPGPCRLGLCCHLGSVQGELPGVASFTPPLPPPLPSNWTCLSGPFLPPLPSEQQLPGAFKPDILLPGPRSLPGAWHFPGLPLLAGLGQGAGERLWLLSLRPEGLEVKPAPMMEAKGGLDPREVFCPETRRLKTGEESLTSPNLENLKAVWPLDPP
In short: as §1

ETS2 = molecular target: T8, ETS2 (Homo sapiens, UniProt P15036 1-469); conditions: protein: recombinant; tags: N-terminal GST; dsDNA, one strand shown
T8 sequence: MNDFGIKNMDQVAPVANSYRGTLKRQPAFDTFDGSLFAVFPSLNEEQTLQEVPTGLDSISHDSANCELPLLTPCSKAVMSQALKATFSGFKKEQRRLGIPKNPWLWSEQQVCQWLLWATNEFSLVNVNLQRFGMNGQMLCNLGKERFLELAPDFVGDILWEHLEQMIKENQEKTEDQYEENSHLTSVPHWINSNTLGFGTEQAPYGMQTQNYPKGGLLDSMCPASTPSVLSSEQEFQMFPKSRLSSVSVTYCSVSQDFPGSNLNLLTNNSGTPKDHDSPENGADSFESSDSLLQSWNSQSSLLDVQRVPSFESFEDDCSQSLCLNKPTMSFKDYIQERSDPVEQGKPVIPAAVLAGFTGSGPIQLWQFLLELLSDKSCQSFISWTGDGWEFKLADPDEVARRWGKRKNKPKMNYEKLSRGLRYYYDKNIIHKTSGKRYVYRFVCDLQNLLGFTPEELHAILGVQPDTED
In short: as §1

SPDEF = molecular target: T9, SPDEF (Homo sapiens, UniProt O95238 1-335); conditions: protein: recombinant; tags: N-terminal GST; dsDNA, one strand shown
T9 sequence: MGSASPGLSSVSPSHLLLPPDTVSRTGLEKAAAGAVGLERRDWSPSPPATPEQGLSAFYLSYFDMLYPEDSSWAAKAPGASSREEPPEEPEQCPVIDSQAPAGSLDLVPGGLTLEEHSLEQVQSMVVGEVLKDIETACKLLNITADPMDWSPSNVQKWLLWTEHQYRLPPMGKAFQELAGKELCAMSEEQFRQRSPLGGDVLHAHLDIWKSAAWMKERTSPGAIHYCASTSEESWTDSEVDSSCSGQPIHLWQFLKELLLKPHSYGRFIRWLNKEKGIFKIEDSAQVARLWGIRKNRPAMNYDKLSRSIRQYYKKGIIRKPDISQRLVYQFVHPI
In short: as §1

ETV7 = molecular target: T10, ETV7 (Homo sapiens, UniProt Q9Y603 1-341); conditions: protein: recombinant; tags: N-terminal GST; dsDNA, one strand shown
T10 sequence: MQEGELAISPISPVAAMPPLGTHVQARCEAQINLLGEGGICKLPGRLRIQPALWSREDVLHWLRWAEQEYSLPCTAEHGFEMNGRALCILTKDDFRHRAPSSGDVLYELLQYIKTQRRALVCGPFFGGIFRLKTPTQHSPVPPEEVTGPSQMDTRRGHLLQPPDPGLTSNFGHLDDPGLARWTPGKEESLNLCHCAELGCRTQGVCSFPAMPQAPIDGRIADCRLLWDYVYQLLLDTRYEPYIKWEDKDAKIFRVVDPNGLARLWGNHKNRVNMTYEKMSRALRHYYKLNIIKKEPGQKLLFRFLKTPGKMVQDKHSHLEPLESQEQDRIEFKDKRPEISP
In short: as §1

ELF5 = molecular target: T11, ELF5 (Homo sapiens, UniProt Q9UKW6-2 1-255); conditions: protein: recombinant; tags: N-terminal GST; dsDNA, one strand shown
T11 sequence: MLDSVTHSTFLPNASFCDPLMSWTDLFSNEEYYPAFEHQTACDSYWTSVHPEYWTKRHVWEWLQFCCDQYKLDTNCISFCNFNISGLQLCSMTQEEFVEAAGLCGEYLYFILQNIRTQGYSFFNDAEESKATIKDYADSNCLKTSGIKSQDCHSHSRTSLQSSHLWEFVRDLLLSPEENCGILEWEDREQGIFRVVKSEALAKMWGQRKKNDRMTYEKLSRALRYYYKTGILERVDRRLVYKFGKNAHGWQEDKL
In short: as §1

ETV3 = molecular target: T12, ETV3 (Homo sapiens, UniProt P41162-2 1-143); conditions: protein: recombinant; tags: N-terminal GST; dsDNA, one strand shown
T12 sequence: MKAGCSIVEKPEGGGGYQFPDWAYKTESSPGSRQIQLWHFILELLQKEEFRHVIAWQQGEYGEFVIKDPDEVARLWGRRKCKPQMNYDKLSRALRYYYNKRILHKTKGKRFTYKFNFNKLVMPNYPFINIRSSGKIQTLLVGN
In short: as §1

ETV6 = ETV6 (Homo sapiens, UniProt P41212 1-452); conditions: protein: recombinant; tags: N-terminal GST; dsDNA, one strand shown
ETV6, sequence (P41212 whole entry): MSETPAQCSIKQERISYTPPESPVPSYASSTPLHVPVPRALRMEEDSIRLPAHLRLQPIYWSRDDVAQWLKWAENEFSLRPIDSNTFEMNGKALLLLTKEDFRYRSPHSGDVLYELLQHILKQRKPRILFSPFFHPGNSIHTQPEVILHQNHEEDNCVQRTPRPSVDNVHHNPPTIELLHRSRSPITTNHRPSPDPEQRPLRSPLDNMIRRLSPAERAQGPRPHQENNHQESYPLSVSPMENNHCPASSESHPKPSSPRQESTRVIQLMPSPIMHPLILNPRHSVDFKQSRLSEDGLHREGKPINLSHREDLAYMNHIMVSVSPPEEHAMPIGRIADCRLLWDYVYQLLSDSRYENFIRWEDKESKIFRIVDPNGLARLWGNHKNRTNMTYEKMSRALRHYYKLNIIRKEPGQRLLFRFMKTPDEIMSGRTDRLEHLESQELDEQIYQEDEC
In short: as §1

GCTTCT
binding signal (FEV): 1.41 fold enrichment (6-mer frequency, TF over GST control) | binding signal (ETV5): 1.57 fold enrichment (6-mer frequency, TF over GST control) | binding signal (HSF1): 2.32 fold enrichment (6-mer frequency, TF over GST control) | binding signal (SPIC): 1.48 fold enrichment (6-mer frequency, TF over GST control) | binding signal (ELF4): 1.6 fold enrichment (6-mer frequency, TF over GST control) | binding signal (ELK4): 1.4 fold enrichment (6-mer frequency, TF over GST control) | binding signal (ETV2): 1.46 fold enrichment (6-mer frequency, TF over GST control) | binding signal (ELF3): 1.25 fold enrichment (6-mer frequency, TF over GST control) | binding signal (CRX): 1.81 fold enrichment (6-mer frequency, TF over GST control) | binding signal (ETV1): 1.42 fold enrichment (6-mer frequency, TF over GST control) | binding signal (ERF): 1.64 fold enrichment (6-mer frequency, TF over GST control) | binding signal (ETV3L): 1.37 fold enrichment (6-mer frequency, TF over GST control) | binding signal (ETS2): 1.5 fold enrichment (6-mer frequency, TF over GST control) | binding signal (SPDEF): 1.34 fold enrichment (6-mer frequency, TF over GST control) | binding signal (ETV7): 1.43 fold enrichment (6-mer frequency, TF over GST control) | binding signal (ELF5): 1.56 fold enrichment (6-mer frequency, TF over GST control) | binding signal (ETV3): 1.4 fold enrichment (6-mer frequency, TF over GST control) | binding signal (ETV6): 1.45 fold enrichment (6-mer frequency, TF over GST control)
